Among the data in the supplement of paper PMC10849652 are log2 fold change values, retold here.

Common to all, as to experiment: log2 fold change, soluble protein after heating vs DMSO (PISA); higher = thermal stabilisation; K562 lysate, 10 uM; active = over 0.2 and 3.5 SD of the protein, either way, in both replicates (recomputed)
Compound in test [1]: C1=CC=C(C=C1)[C@H](COC2=CC3=C(C=C2)NC(=O)N3)NC(=O)C4=CC=CN(C4=O)CC5=CC(=C(C=C5)F)F
The method, boiled down: (§1)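 Quantification was by TMTpro 16plex LC-MS/MS with equalised channel sums, applied to the supernatant after 21,000xg for 90 min. Samples were crude K562 extract at 1 mg/mL protein in PBS pH 7.4 with 1 mM MgCl2, treated with 10 μM compound for 30 min, heated for 3 min across 48°C-58°C, pooled and brought to 0.5% NP-40 at 4°C. Values are log-two fold changes in thermal stability relative to solvent controls, from duplicates.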

Compound in test [2]: CC1=C(SC2=C1C(=N[C@H](C3=NN=C(N32)C)CC(=O)N)C4=CC=C(C=C4)Cl)C
In short, it runs like this:
as §1

Compound in test [3]: CC1=C2C(=CC=C1)N=C(N(C2=O)C3=CC=CC=C3C)CN4C=NC5=C(N=CN=C54)N
The method, boiled down:
as §1

Compound in test [4]: Cc1sc2c(c1C)C(c1ccc(Cl)cc1)=N[C@@H](CC(=O)OC(C)(C)C)c1nnc(C)n1-2
In short, it runs like this:
as §1

Compound in test [5]: c1ccc([C@@H]2C[C@H]2NC2CCNCC2)cc1
In short, it runs like this:
as §1

The full data set covers some 8,800 targets. This sample favours those with a hit. About 0.5% of all pairs of compound and target were hits. Values without a mark were called inactive.

Sequence of UniProt O43502 (O43502 whole entry, looked up): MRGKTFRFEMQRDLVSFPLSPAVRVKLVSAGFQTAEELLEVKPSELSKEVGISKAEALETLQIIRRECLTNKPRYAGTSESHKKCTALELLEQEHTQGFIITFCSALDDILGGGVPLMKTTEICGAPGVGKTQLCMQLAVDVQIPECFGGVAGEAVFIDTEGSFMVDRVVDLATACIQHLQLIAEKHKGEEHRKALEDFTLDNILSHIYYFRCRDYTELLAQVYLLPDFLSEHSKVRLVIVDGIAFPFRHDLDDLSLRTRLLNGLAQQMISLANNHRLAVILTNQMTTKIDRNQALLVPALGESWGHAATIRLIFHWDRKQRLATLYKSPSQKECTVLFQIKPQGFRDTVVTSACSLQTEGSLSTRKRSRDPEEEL
Sequence of UniProt Q96DM3 (Q96DM3 whole entry, looked up): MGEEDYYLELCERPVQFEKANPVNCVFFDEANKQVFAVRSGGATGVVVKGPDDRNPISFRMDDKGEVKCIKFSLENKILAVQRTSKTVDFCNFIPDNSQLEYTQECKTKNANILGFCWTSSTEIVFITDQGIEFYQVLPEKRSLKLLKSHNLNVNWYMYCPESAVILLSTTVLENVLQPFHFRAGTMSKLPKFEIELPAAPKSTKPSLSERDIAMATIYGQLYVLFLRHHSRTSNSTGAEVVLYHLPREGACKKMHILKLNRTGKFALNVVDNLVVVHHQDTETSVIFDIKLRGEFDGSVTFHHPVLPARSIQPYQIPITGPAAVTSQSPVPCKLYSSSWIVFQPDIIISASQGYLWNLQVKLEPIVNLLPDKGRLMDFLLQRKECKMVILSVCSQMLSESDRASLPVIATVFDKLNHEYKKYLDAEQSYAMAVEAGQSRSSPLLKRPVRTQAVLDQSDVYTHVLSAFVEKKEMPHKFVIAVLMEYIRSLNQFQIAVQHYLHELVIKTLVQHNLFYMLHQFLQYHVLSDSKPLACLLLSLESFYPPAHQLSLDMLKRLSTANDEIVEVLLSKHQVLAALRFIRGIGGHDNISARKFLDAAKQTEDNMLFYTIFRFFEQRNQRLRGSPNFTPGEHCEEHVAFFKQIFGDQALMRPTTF
Sequence of UniProt O00767 (O00767 whole entry, looked up): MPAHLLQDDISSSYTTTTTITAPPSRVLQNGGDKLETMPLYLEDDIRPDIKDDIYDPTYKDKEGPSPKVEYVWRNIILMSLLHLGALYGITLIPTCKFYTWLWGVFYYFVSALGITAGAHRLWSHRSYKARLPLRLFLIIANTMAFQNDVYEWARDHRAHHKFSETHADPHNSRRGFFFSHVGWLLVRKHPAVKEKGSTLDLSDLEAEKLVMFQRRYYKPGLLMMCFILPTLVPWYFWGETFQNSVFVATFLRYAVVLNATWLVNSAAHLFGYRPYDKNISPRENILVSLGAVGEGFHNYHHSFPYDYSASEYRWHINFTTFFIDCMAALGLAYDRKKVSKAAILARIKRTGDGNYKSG
Sequence of UniProt O15541 (O15541 whole entry, looked up): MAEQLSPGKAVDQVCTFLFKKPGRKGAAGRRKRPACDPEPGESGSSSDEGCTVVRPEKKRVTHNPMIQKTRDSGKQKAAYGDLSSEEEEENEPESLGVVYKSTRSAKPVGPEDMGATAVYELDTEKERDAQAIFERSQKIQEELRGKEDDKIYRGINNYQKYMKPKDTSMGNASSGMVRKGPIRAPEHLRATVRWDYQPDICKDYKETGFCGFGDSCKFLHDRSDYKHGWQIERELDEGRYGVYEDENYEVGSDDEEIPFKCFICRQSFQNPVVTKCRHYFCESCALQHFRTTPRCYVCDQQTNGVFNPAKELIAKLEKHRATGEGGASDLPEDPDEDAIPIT
Sequence of UniProt Q92878 (Q92878 whole entry, looked up): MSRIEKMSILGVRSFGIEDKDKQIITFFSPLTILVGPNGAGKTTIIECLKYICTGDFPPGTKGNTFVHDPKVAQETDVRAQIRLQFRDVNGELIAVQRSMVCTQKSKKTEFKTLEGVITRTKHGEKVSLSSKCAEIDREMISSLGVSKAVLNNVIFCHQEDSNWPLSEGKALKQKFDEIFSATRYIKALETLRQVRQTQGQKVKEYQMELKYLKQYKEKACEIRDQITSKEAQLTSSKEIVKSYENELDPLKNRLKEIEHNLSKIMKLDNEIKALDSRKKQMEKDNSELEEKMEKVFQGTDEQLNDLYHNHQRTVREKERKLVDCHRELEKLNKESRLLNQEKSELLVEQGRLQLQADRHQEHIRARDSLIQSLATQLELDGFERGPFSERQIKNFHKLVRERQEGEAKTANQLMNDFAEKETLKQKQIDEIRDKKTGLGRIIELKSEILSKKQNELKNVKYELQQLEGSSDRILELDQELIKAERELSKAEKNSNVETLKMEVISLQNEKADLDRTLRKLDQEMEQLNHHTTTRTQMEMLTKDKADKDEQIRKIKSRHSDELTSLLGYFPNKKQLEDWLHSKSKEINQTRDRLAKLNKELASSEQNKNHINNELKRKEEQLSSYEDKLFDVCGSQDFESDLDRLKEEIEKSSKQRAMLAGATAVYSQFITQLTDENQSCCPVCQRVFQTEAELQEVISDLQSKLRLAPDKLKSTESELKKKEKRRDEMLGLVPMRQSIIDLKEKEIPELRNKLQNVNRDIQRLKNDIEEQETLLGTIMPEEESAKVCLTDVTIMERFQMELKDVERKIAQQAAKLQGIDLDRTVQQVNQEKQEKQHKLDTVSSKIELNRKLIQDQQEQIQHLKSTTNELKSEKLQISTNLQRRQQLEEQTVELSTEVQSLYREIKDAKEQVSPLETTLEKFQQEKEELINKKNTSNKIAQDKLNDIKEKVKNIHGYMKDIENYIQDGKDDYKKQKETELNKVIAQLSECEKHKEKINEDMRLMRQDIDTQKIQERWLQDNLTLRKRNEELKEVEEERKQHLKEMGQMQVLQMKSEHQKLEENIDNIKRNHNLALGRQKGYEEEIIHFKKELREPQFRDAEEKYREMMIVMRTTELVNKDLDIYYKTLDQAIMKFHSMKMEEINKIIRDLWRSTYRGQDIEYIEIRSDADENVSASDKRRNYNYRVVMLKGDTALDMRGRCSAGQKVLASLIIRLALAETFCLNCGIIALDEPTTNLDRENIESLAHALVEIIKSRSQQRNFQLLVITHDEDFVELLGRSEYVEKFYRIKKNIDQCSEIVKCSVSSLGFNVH
Sequence of UniProt Q9H0R6 (Q9H0R6 whole entry, looked up): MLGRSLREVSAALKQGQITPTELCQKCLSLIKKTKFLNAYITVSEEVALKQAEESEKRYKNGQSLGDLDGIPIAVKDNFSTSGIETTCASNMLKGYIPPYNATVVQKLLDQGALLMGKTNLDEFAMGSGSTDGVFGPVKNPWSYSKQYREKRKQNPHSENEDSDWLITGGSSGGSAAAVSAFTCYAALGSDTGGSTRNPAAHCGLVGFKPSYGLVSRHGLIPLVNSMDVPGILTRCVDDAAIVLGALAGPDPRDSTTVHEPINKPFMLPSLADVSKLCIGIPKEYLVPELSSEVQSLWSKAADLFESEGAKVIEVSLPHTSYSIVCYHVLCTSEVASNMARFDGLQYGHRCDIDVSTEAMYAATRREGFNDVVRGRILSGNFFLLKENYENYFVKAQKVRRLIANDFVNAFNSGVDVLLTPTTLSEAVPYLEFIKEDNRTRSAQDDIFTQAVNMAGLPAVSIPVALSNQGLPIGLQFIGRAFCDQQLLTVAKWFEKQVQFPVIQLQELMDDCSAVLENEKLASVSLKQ
Sequence of UniProt P18754 (P18754 whole entry, looked up): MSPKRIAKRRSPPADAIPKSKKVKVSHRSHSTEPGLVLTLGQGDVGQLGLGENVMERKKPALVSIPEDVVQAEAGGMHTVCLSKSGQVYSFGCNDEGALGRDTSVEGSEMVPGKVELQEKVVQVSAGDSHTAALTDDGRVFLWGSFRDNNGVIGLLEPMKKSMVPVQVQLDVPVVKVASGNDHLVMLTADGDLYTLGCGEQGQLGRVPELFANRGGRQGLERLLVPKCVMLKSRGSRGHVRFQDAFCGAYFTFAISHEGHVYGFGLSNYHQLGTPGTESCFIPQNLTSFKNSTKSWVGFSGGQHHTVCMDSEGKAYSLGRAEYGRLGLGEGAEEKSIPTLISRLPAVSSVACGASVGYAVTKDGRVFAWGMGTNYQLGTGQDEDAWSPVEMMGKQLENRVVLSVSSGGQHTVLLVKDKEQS
Sequence of UniProt O43819 (O43819 whole entry, looked up): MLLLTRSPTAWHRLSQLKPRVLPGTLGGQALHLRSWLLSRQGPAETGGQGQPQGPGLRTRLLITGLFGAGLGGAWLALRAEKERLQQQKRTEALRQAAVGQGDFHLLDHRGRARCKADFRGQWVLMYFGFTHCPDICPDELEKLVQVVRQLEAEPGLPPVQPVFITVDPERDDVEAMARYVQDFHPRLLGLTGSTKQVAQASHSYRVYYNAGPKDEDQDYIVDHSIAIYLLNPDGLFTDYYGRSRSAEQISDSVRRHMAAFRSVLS
Sequence of UniProt P53611 (P53611 whole entry, looked up): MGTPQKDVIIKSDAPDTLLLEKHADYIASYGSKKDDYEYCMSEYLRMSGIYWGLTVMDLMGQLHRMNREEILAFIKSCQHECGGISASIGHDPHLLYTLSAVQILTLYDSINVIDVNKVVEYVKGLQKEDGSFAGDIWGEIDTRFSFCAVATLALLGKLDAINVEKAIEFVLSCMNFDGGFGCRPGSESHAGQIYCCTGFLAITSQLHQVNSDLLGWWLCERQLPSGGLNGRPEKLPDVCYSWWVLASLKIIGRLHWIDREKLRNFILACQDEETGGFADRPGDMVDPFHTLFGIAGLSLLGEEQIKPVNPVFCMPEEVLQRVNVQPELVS
Sequence of UniProt P55735 (P55735 whole entry, looked up): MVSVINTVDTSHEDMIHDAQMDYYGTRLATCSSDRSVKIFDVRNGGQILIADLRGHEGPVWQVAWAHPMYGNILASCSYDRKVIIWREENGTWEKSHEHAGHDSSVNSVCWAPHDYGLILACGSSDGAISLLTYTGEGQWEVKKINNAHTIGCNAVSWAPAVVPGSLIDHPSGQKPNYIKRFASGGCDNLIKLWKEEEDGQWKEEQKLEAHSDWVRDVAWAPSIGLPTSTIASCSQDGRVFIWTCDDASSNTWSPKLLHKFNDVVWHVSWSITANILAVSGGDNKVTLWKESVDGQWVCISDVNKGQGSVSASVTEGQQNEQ

Consider SCML2 (UniProt Q9UQR0), for which the log2 fold change in test [1] was -0.036; in test [2], 0.062; in test [3], -0.055; in test [4], -0.032; in test [5] it was 0.02.
Taken in the same sequence, the figures for S100A11 (UniProt P31949) were 0.029, -0.075, -0.002, -0.029 and -0.005.
Taken in the same sequence, the figures for RCC1 isoform 2 (UniProt P18754) were 0.023, 0.026, -0.013, 0.045 and 0.014.
The like results for RNF113A (UniProt O15541) were, in that order, 0.047, -0.022, -0.018, -0.065 and -0.066.
As for RAD51C (UniProt O43502), the log2 fold change is -0.028 in test [1]; 0.026 in test [2]; 0.078 in test [3]; -0.029 in test [4]; -0.004 in test [5].
For the target SCO2 (UniProt O43819), the log2 fold change is 0.026 in test [1]; 0.002 in test [2]; 0.037 in test [3]; 0.011 in test [4]; -0.074 in test [5].
Taken in the same sequence, the figures for SEC62 (UniProt Q99442) were 0.059, -0.017, 0.015, 0.043 and -0.023.
On to SCD (UniProt O00767), for which the log2 fold change in test [1] was -0.016; in test [2], -0.007; in test [3], 0.103; in test [4], -0.179; in test [5] it was -0.184.
The like results for RASA2 (UniProt Q15283) were, in that order, -0.07, 0.045, 0.058, 0.025 and 0.037.
RMC1 (UniProt Q96DM3): the log2 fold change in test [1] was -0.013; in test [2], 0.018; in test [3] it was -0.052; in test [4] it was 0.05; in test [5] it was 0.007.
On to QRSL1 (UniProt Q9H0R6), for which the log2 fold change in test [1] is -0.005; in test [2], -0.056; in test [3] it was -0.101; in test [4] it was 0.041; in test [5] it was 0.094.
With RPL27 (UniProt P61353), the log2 fold change in test [1] was 0.034; in test [2], 0.031; in test [3], 0.003; in test [4], 0.008; in test [5] it was 0.101.
Taken in the same sequence, the figures for RABGGTB (UniProt P53611) were -0.102, -0.01, 0.005, -0.048 and -0.017.
Taken in the same sequence, the figures for RPS29 (UniProt P62273) were 0.047, -0.055, -0.071, 0.328 and 0.398.
Taken in the same sequence, the figures for RAD50 isoform 2 (UniProt Q92878) were -0.002, -0.031, 0.004, 0.008 and 0.009.
Consider RANBP2 (UniProt P49792), for which the log2 fold change was -0.019 in test [1]; -0.009 in test [2]; 0.002 in test [3]; 0.003 in test [4]; 0.02 in test [5].
The like results for RAB21 (UniProt Q9UL25) were, in that order, -0.086, 0.036, 0.019, 0.055 and 0.127.
Taken in the same sequence, the figures for RPTOR (UniProt Q8N122) were 0.015, -0.024, 0.035, -0.008 and 0.04.
The like results for RETSAT (UniProt Q6NUM9) were, in that order, 0.103, -0.037, 0.148, -0.145 and -0.015.
In the case of RNF213, A0A0A0MTC1, the log2 fold change is -0.02 in test [1]; -0.007 in test [2]; 0.069 in test [3]; 0.004 in test [4]; 0.045 in test [5].
Taken in the same sequence, the figures for SCAF1 (UniProt Q9H7N4) were 0.112, -0.492 (active), 0.002, -0.007 and 0.019.
Taken in the same sequence, the figures for RIOK3 (UniProt O14730) were 0.002, 0.052, 0.053, -0.007 and 0.016.
The like results for SBF1 isoform 4 (UniProt O95248) were, in that order, -0.08, 0.001, -0.094, 0.092 and 0.072.
Consider SEC13 isoform 3 (UniProt P55735), for which the log2 fold change in test [1] was 0.022; in test [2] it was -0.013; in test [3] it was -0.001; in test [4] it was -0.029; in test [5] it was 0.191.
